Screening data: PubChem, National Center for Advancing Translational Sciences (NCATS)
Only some compounds are listed: those with a hit (about 0.27% of all), similar ones and a draw of the others.
TRPV1 agonist: HTS Assay for Compounds that Act as Agonists of the Vanilloid Receptor 1; TRPV1-expressing cells, Fluo-8 calcium influx, agonist mode; activation, % at 8.33 µM; Transient receptor potential cation channel subfamily V member 1 (Homo sapiens), Q8NER1; 320,000 compounds, 0.19% hits; in the data active means activation above about 80%; inconclusive means between about 30% and that limit; further: 0% is about no effect
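Cells expressing TRPV1 were dye-loaded with Fluo-8 and read kinetically: 10 s baseline, 3 min after compound (agonist portion), then 2 min after EC20 capsaicin (allosteric enhancer portion). Calcium-bound dye fluorescence at 480/520 nm.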
TRPV1 PAM: HTS Assay for Compounds that Act as Potentiators of the Vanilloid Receptor 1 | Transient receptor potential cation channel subfamily V member 1 (Homo sapiens), Q8NER1 | TRPV1-expressing cells, Fluo-8 calcium influx, capsaicin EC20 potentiation | potentiation, % at 8.33 µM | 320,000 compounds, 0.02% hits; in the data active means potentiation above about 80%; inconclusive means between about 30% and that limit; further: 0% is about no effect
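Cells expressing TRPV1 were dye-loaded with Fluo-8 and read kinetically: 10 s baseline, 3 min after compound (agonist portion), then 2 min after EC20 capsaicin (allosteric enhancer portion). Calcium-bound dye fluorescence at 480/520 nm.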
TRPML1 blocker: qHTS for Inhibitors of the Human Mucolipin Transient Receptor Potential 1 (TRPML1); AID 624415, 2012; 390,000 compounds, 0.02% hits; activity change, negative = inhibition, % (test concentration not listed); TRPML1-inducible cells, Ca2+ dye fluorescence, FDSS; stronger effect = lower value; inhibition of EC80 agonist-evoked calcium signal; in the data active means activity change below about -50%; inconclusive means between about -30% and that limit;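 further: stimulus is agonist 54-4 at its EC80 concentration; on the % scale 0 is the no-effect control and ±100 the full control effect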
Target sequence (Q9GZU1 whole entry, looked up): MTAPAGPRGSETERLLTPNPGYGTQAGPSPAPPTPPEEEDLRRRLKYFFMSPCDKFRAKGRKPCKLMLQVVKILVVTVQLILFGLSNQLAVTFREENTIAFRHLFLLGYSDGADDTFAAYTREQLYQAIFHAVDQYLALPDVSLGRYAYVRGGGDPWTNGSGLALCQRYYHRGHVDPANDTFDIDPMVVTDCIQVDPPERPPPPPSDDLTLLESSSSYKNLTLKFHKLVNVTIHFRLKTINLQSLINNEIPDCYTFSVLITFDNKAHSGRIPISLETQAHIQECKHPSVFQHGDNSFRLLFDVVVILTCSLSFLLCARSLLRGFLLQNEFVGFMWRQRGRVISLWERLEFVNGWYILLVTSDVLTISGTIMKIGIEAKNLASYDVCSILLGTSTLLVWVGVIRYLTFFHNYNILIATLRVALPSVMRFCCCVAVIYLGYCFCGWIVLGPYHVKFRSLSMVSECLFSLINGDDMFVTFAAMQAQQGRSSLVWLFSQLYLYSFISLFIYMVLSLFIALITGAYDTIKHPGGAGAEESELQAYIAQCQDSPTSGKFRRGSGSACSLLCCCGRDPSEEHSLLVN
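Tet-induced TRPML1-DL cells loaded with Ca8 no-wash calcium dye were read kinetically on FDSS. Compound addition was followed by EC80 agonist 54-4 (4 uM final); inhibition was read over 110 s.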
TRPML1 agonist: qHTS for Agonists of the Human Mucolipin Transient Receptor Potential 1 (TRPML1) | Mucolipin-1 (Homo sapiens), Q9GZU1 | TRPML1-expressing cells, Ca2+ dye fluorescence, FDSS | activation, % (concentration not given with the values) | 410,000 compounds, 0.12% hits; in the data active means activation above about 50%; inconclusive means mostly about 30% to 49%; further: 0% is about no effect
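Kinetic FDSS Ca2+ read in Tet-induced TRPML1-DL cells (ABD Ca8 dye plus quencher, 45-90 min RT loading): baseline, then compound, then 110 s agonist window; EC80 agonist 54-4 at 4uM final added afterwards for a 110 s antagonist window.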
The depositor's hits bear a star; ? = inconclusive; . = not tested or not shown.

SMILES	TRPV1 agonist	TRPV1 PAM	TRPML1 blocker	TRPML1 agonist
NNC(=O)c1sccc1OCc1ccc(Cl)cc1	12	5	19	0
O=C(NC(NC(=S)N1CCOCC1)C(Cl)(Cl)Cl)c1ccc(Cl)cc1 (centres undefined)	83*	1	?	0
CCC(=Nc1ccccc1)C1=C(O)CC(C)(C)CC1=O	9	105*	.	.
CCSC1=NSC2=NC(=O)/C(=C\c3coc4ccccc4c3=O)C(=N)N12	15	6	-1	77*
CCN1C(=S)SC(=O)C1=C1C=C(C)N(Cc2ccco2)C(C)=C1	-1	20	-6	59*
COc1cc(N(C)C)c(OC)cc1/C=C1\Cc2ccccc2C1=O	.	.	.	78*
CCOC(=O)/C(C#N)=C(C)/C=C1\Sc2ccccc2N1CC	12	5	2	52*
O=C(/C=C/c1ccccc1)CC(O)(c1ccccc1)C(F)(F)C(F)F (centres undefined)	-1	8	-6	59*
Cc1cc(N/N=C/c2ccccc2)nc(N2CCOCC2)n1	86*	-13	-24	1
O=C(Nc1ccccc1)Nc1cccc(NC(=O)Nc2ccccc2)c1F	1	1	-8	1
O=C(N/N=C/C=C/c1ccccc1)c1ccccn1	97*	-3	-5	1
O=C(c1ccc2c(=O)n(C3CCCC3)c(=S)[nH]c2c1)N1CCN(C2CCCCC2)CC1	-2	11	-3	0
COc1ccc(CCc2ccc3cc(OC)ccc3n2)cc1	.	.	-13	3
COc1ccc(-c2nc3c4ccccc4n(CC(=O)Nc4ccc(C(C)C)cc4)c(=O)n3n2)cc1	.	.	-5	1
COc1ccc(Cn2nnnc2C(c2ccccn2)N2CCN(c3cc(Cl)ccc3C)CC2)cc1 (centres undefined)	15	0	-14	74*
CC(=O)c1ccc(N2CCN(C(=O)Nc3ccc(F)cc3)CC2)cc1	?	-11	.	.
O=C(O)CSc1c2c(nc3cc(C(=O)NCCN4CCOCC4)ccc13)CCC2	5	-2	1	1
COc1ccc(F)cc1-c1cc(C(=O)Nc2ccc(NC(C)=O)cc2)[nH]n1	.	.	.	-1
O=C(NCCNC(=O)c1ccccc1)c1ccccc1	3	2	7	0
CCN1CCN(CCCNC(=O)c2ccc3nc(Cc4ccccc4)oc3c2)CC1	.	.	14	0
COc1ccc2c(n1)Sc1nc3ccccc3nc1N2	110*	11	-7	82*
O=C1CCCc2ccccc2N1Cc1c(Cl)cccc1Cl	.	.	-3	4
CCN1/C(=C/c2ccc3cccc(C)c3[n+]2CC)Sc2ccccc21	.	.	-11	58*
O=C(CNC(=O)c1cccs1)OCC(=O)c1cccs1	2	?	20	-1
COc1ccc(CC(=O)N2CCN(c3cccc(Cl)c3)CC2)cc1OC	98*	-16	-4	-1
SMILES	TRPV1 agonist	TRPV1 PAM	TRPML1 blocker	TRPML1 agonist
O=C(CN1CCCCC1)Nc1nc(-c2ccc(F)c(F)c2)cs1	-1	-3	2	0
Cc1cccn2c(=O)c3cc(C(=O)NCC4CCCO4)c(=N)n(C4CCCCC4)c3nc12 (centres undefined)	91*	-33	4	0
COc1cc2[nH]c(C(=O)Nc3ccc(F)cc3)cc2c(OC)c1OC	86*	-6	.	.
COc1cc(/C=N/n2cnnc2)ccc1OC(=O)c1cccnc1	-6	-12	-5	2
COc1cc(C=C2Cc3ccccc3C2=O)cc(OC)c1OC	.	.	.	-1
CC(C)NC(=O)c1ccc2c(=O)n(CC3CCCO3)c(=S)[nH]c2c1 (centres undefined)	-8	143*	2	-1
